# JMJD2A Tudor inh: inhibitors of human JMJD2A Tudor domain. Potency, µM (series often up to 114 µM), for inactives: at the highest dose activity change, negative = inhibition, actives largely listed as inhibitors. AlphaScreen JMJD2A-Tudor / H3K4me3 peptide binding. O75164. 4.4% of 390,000 active; also: % is scaled to controls: 0 for no effect and ±100 for the full control effect; nearly all actives have a fitted effect of over 50% in size
# HP1b chromo inh: inhibitors of HP1-beta chromodomain binding to methylated histone tails; P83916; AlphaScreen HP1-beta / biotin-H3K9me3 peptide binding; Potency, µM (highest dose often 114 µM), for inactives: top-dose activity change, negative = inhibition, usual class: inhibitors; 0.56% of 390,000 active; also: nearly all actives have a fitted effect of over 70% in size
# Target sequence (P83916 whole entry, looked up): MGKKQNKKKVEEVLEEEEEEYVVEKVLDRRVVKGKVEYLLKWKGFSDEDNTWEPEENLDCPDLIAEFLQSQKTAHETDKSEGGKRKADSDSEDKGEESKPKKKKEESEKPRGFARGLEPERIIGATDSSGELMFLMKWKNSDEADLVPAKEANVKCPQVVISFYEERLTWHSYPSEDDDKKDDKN
#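 HP1-beta protein (50 nM final) preincubated 30 min at room temperature with biotinylated H3(1-18)K9me3 peptide (50 nM) in PBS pH 7.4, 0.01% Tween-20, then compound added for 30 min. AlphaScreen streptavidin donor/nickel chelate acceptor beads (10 ug/mL final), 30 min dark, luminescence read.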
# G9a block: blocks human histone lysine methyltransferase G9a. Q96KQ7. Potency, µM (series often up to 102 µM), inactives show at the top dose activity, negative = inhibition, actives largely listed as inhibitors. 8.8% of 350,000 active. AID 504332. G9a H3K9 monomethylation, AlphaScreen, 2 h; also: % is scaled to controls: 0 for no effect and ±100 for the full control effect; nearly all actives have a fitted effect of over 75% in size
# Target sequence (Q96KQ7 913-1193 limits assumed): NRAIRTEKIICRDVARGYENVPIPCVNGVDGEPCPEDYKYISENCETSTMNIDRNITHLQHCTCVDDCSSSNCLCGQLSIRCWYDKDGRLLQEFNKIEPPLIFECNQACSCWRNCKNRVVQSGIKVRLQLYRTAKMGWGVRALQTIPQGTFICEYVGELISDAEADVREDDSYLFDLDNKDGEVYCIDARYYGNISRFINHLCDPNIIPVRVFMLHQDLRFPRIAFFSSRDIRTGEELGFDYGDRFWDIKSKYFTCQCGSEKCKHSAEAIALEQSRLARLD
#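 Enzyme 20 nM + cpd, 15 min RT; add b-H3K9 pep 500 nM / SAM 20 uM; 2 h RT; anti-H3K9me1 Ab 0.5 ug/mL + SA donor / anti-rabbit acceptor beads 20 ug/mL each, 10 min; AlphaScreen read.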
# L3MBTL1 inh: blocks human L3MBTL1. AlphaScreen L3MBTL1–H3K9me1 peptide binding. Q9Y468. AID 485360. Potency, µM (highest dose often 57.1 µM), for inactives: at the highest dose activity, negative = inhibition, hits mostly inhibitors. 0.66% of 230,000 active; also: % is scaled to controls: 0 for no effect and ±100 for the full control effect; nearly all actives have a fitted effect of over 60% in size
#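 Read-out is AlphaScreen signal from streptavidin donor and nickel chelate acceptor beads (10 ug/mL final each) bridging L3MBTL1 (50 nM) and biotinylated K9-monomethylated H3(1-15) peptide (75 nM), after 30 min compound exposure at room temperature.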
# BAZ2B inh: BAZ2B (human) inhibition. 4.4% of 360,000 active. Potency, µM (titrated, usually from 114 µM), for the others: top-dose activity change, negative = inhibition, hits mostly inhibitors. Q9UIF8. AlphaScreen BAZ2B-H3K14Ac peptide displacement; also: % is scaled to controls: 0 for no effect and ±100 for the full control effect; nearly all actives have a fitted effect of over 60% in size
#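 Complex of BAZ2B and biotin-H3K14Ac (50 nM apiece) forms over 30 min at RT, then faces library compounds up to 110 uM for another 30 min; AlphaScreen beads added, 20 min dark incubation, luminescence read.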
# An asterisk follows results filed as active; ? = inconclusive; . = no result shown; [ ] = another dose, or the depositor's remark. Hits are enriched below; roughly 11% of the tested compounds scored in any of these assays. Calls follow the shape of the dose curve; as a rule, active = well fitted inhibition curve with a large enough effect; inconclusive = small, poorly fitted or top-dose-only effect; inactive = no such curve, though single readings can be large or run the other way. Potency is read from the fitted curve at half-maximal effect.
SMILES,JMJD2A Tudor inh,HP1b chromo inh,G9a block,L3MBTL1 inh,BAZ2B inh
CCOc1cc(C2C(C(=O)OC)=C(C)NC3=C2C(=O)c2ccccc23)ccc1OC (stereo not given),-32%,?,?,.,-35%
Cn1c(=O)c2[nH]c(SCCN3CCCCC3)nc2n(C)c1=S,-21%,5%[57 µM],.,.,.
CCN(c1ccc(NS(=O)(=O)c2cc(Cl)ccc2Cl)cc1)C(C)C,50µM*,?,7.1µM*,?,35µM*
Cc1ccc2oc(=O)c(-c3nc(-c4cccs4)no3)cc2c1,-5%,29%,-12%[59 µM],.,-9%
Nc1cc(S(=O)(=O)N2CCOCC2)ccc1N1CCCCC1,?,?,.,-5%,.
COc1ccccc1N1CCN(C(=S)Nc2ccc3nc(N4CCOCC4)cc(C)c3c2)CC1,?,?,56µM*,.,.
CCOc1cc(Br)cc(/C=N/NC(=O)c2cccnc2)c1O,40µM*,59%,21%[59 µM],?,28µM*
O=C(O)C1C2C=CC(O2)C1C(=O)Nc1ccc(S(=O)(=O)N2CCc3ccccc32)cc1 (stereo not given),-35%,3%,11µM*,?,-6%
O=C(Cc1ccccc1[N+](=O)[O-])OCC(=O)c1c[nH]c2ccccc12,-25%,11%,-45%,-5%,-9%
CC(=O)c1c(Nc2ccc3c(c2)OCCO3)oc(C)cc1=O,-16%,19%,79µM*,8%,-9%
CC(/C=N/Nc1nc(C)cc(C)n1)=C\c1ccc(C(C)C)cc1,-25%,?,40µM*,-5%,-37%
CCOc1ccccc1NC(=O)C1CCN(S(=O)(=O)c2ccc(OC)c(OC)c2)CC1,-20%,25%,40µM*,-10%,-3%
O=C(Nc1nccs1)C(Br)C(Br)c1ccccc1 (stereo not given),-30%,14%,3.5µM*,.,-2%
CCN(CC)S(=O)(=O)c1ccc(Oc2ccccc2)c(N)c1,-1%,47%,5%,4%,.
CC(C)Cn1nc(NC(=O)c2ccco2)c2cc3ccccc3nc21,31%,89%,?,56%,64%
COc1ccc(NC(=O)C(C)Sc2ccccc2)cc1 (stereo not given),-1%,23%,45µM*,.,-10%
Cc1ccc(N/N=C(\Cc2nc3ccccc3[nH]2)c2ccccc2)cc1,?,?,7.1µM*,-1%,?
O=C(NCc1ccc2c(c1)OCO2)C1CCN(c2nccc(C(F)(F)F)n2)CC1,-25%,35%,6%,6%,1%
CC(C)CCn1nnnc1C(c1ccccc1)N1CCN(C)CC1 (stereo not given),-3%,57%,1%[12.7 µM],.,7%
CCOc1ccc(CCNC(=O)CN2C(=O)COc3ccc(S(=O)(=O)N4CCC(C)CC4)cc32)cc1,-6%,25%,10%[59 µM],.,-6%
COc1ccc(-c2nc3scc(CCNS(=O)(=O)c4c(C)cc(C)cc4C)n3n2)cc1OC,-11%,37%,-3%[59 µM],.,-21%
S=C(Nc1ccccc1Cl)NC1CC2CCCC(C1)N2C1CC1 (stereo not given),-7%,64%,-38%,3%,-11%
Cc1cc(C)cc(NC(=O)c2cc(S(=O)(=O)N3CCCC3)ccc2F)c1,0%,25%,9%[59 µM],.,4%
COc1ccc(C2=C(N3CCN(c4cc(Cl)ccc4C)CC3)c3ccccc3C2=O)cc1,6.3µM*,?,3.5µM*,.,2.8µM*
COc1cc(NC(=O)c2noc3c2CC(C(C)(C)C)CC3)cc(OC)c1OC (stereo not given),-8%,29%,-26%[59 µM],.,-19%
SMILES,JMJD2A Tudor inh,HP1b chromo inh,G9a block,L3MBTL1 inh,BAZ2B inh
CC[C@@]1(C(=O)OC)N[C@H](CN(C)S(=O)(=O)c2ccc(-c3ccccc3)cc2)[C@@H]2C(=O)N(Cc3ccccc3)C(=O)[C@@H]21,-11%,43%,.,-8%,.
Cc1ccc(N=CC=C2OC(C)(C)C(C)(C)O2)cc1,1%,40%,?,-3%,-27%
c1csc(-c2nnc(N3CCCCCC3)c3ccccc23)c1,1.3µM*,?,10µM*,-2%,?
Cn1c(=O)c2ncn(CC(=O)Nc3ccc(N4CCOCC4)cc3)c2n(C)c1=O,-6%,12%,14µM*,.,-4%
C=CCn1c(SCC(=O)N2CCCCC2)nnc1-c1ccncc1,-13%,24%,18%,9%,-17%
CC(C)N1CCc2c(sc(NC(=O)c3ccc(C(=O)c4ccccc4)cc3)c2C(N)=O)C1,56µM*,-19%,.,.,?
Cc1ccc(C)c(N=Nc2nc3ccccc3n2C)c1,25µM*,16µM*,30%[0.501 µM],?,8.9µM*
CC(=O)N1CCn2c3c(c(=O)c4cc(C)ccc42)CCC31 (stereo not given),-16%,36%,?,.,-7%
COc1ccc(-c2[nH]ncc2CN2CCCC(C(=O)c3cccc(OC)c3)C2)cc1 (stereo not given),-26%,17%,45µM*,-9%,-4%
COc1cc(C(=S)N2CCOCC2)cc(OC)c1OC(=O)Cc1ccc(F)cc1,79µM*,?,3.2µM*,3%,?
O=C(CSc1nc(-c2ccccc2)nc2ccc(F)cc12)Nc1cccc(C(=O)O)c1,?,23%,71µM*,.,79µM*
CCCC(=O)NC(c1ccco1)c1cc(Cl)c2cccnc2c1O (stereo not given),-24%,55%,18%[59 µM],.,50µM*
Cc1cc(C)c(C)c(SCC(=O)Nc2oc(C)c3c(C)n[nH]c(=O)c23)c1C,-21%,12%,4µM*,0%,4%
COc1cc(NC(C)CCCN)c2ncccc2c1 (stereo not given),?,-6%,13µM*,-10%,56µM*
Cc1ccc(C)n1Cc1ccc(C(=O)O)cc1,0.79µM*,?,8.9µM*,?,16µM*
Cc1ccc(C(=O)N2CCN(Cc3nc4sc5c(c4c(=O)[nH]3)CCCC5)CC2)cc1,-16%,37%,-9%[59 µM],.,-1%
CCC(=O)NCc1ccc2[nH]c(C)cc2c1,-18%,32%,35µM*,0%,-16%
CC(C)(C)c1ccccc1OCCCCCNCCO,3.2µM*,?,?,2%,?
COc1cc2ncc3c(-c4ccccc4)nn(CC(=O)NC4CCCCC4)c3c2cc1OC,-29%,23%,7%[59 µM],.,-11%
Cc1ccc(-c2cc(C(=O)N3CC(C)CC(C)C3)c3ccccc3n2)o1 (stereo not given),28µM*,?,8.9µM*,.,79µM*
COc1ccccc1N(C1=NCCCS1)S(=O)(=O)c1ccc(C(C)(C)C)cc1,-35%,2%,6%,-6%,-1%
